Measurements as given in PMC11062922 (Nature Chemical Biology, 2023).

What was measured:
Design in all cases: species or system human, MV4-11 + K-562 + COLO205 + SK-N-BE2 + OVCAR-8
[1] = test system: IARS; details: read-out: apparent Kd; compound concentrations: 100 nM and 1000 nM (sheet 'Samples'), CATDS: 0.121118103418118; n = 1
[2] = test system: IGF1R; details: read-out: apparent Kd; compound concentrations: 100 nM and 1000 nM (sheet 'Samples'), CATDS: 4.98725467652835E-2; n = 1
[3] = test system: INSR; details: read-out: apparent Kd; compound concentrations: 100 nM and 1000 nM (sheet 'Samples'), CATDS: 5.9878421296946899E-2; n = 1
[4] = test system: SMG1; details: read-out: apparent Kd; compound concentrations: 100 nM and 1000 nM (sheet 'Samples'), CATDS: 0.40091827457547202; n = 1
[5] = test system: PRKG1; details: read-out: apparent Kd; compound concentrations:100 nM and 1000 nM (sheet 'Samples'); n = 1
[6] = test system: PRKX; details: read-out: apparent Kd; compound concentrations:100 nM and 1000 nM (sheet 'Samples'); n = 1
[7] = test system: ROCK2; details: read-out: apparent Kd; compound concentrations:100 nM and 1000 nM (sheet 'Samples'); n = 1
[8] = test system: RAB6A;RAB6B; details: read-out: apparent Kd; compound concentrations: 100 nM and 1000 nM (sheet 'Samples'), CATDS: 6.2517900726017095E-2; n = 1
[9] = test system: HMOX2; details: read-out: apparent Kd; compound concentrations:100 nM and 1000 nM (sheet 'Samples'); n = 1
[10] = test system: HSP90AA1; details: read-out: apparent Kd; compound concentrations: 100 nM and 1000 nM (sheet 'Samples'), CATDS: 6.9109754816413196E-2; n = 1
[11] = test system: HSPE1; details: read-out: apparent Kd; compound concentrations: 100 nM and 1000 nM (sheet 'Samples'), CATDS: 0.293798637885134; n = 1
[12] = test system: PGK1; details: read-out: apparent Kd; compound concentrations: 100 nM and 1000 nM (sheet 'Samples'), CATDS: 0.39771264362053399; n = 1
[13] = test system: CDC42BPG; details: read-out: apparent Kd; compound concentrations: 100 nM and 1000 nM (sheet 'Samples'), CATDS: 6.5617212110221396E-2; n = 1
[14] = test system: GRAMD1A; details: read-out: apparent Kd; compound concentrations: 100 nM and 1000 nM (sheet 'Samples'), CATDS: 4.7101579015389999E-2; n = 1
[15] = test system: MAP4K4; details: read-out: apparent Kd; compound concentrations: 100 nM and 1000 nM (sheet 'Samples'), CATDS: 5.45482325953821E-2; n = 1
[16] = test system: AGPS; details: read-out: apparent Kd; compound concentrations:100 nM and 1000 nM (sheet 'Samples'); n = 1

SMILES: CS(=O)(=O)c1ccc(-c2nc3n(c2-c2ccncc2)CCC3)cc1 [SKF-105942]
- potency estimated from few doses [1]: 1900 nM

SMILES: COc1cc(N2CCN(C(C)C)CC2)ccc1Nc1nc(Nc2cccc(F)c2C(=O)O)c2cc[nH]c2n1 [GSK1819799A]
- potency estimated from few doses [2]: 1270 nM
- potency estimated from few doses [3]: 816 nM

SMILES: COc1ccc(-c2ccncc2)cc1C(N)=O [GSK605714A]
- potency estimated from few doses [4]: 1830 nM

SMILES: COc1ccc(C2=NC(c3ccc(Cl)cc3F)C(C(=O)Nc3ccc4[nH]ncc4c3)=C(C)N2)cn1.O=C(O)C(F)(F)F (stereo not shown) [GSK534913A]
- potency estimated from few doses [5]: 825 nM
- potency estimated from few doses [6]: 758 nM
- potency estimated from few doses [7]: 131 nM

SMILES: Fc1cccc(COc2ccc(Nc3ncncc3C#Cc3ccccc3)cc2Cl)c1 [GW651576X]
- potency estimated from few doses [8]: 1160 nM

SMILES: Nc1c(C(=O)c2ccccc2)cnn1-c1ccc(F)cc1 [RO1151246-000]
- potency estimated from few doses [9]: 2210 nM

SMILES: Cc1[nH]nc2c1N=C(c1ccccc1Cl)c1cc([N+](=O)[O-])ccc1N2 [RO0274406-000]
- potency estimated from few doses [10]: 1380 nM
- potency estimated from few doses [11]: 60.7 nM
- potency estimated from few doses [12]: 37.7 nM

SMILES: COc1ccc(-c2nn3ncccc3c2-c2ccnc(Nc3ccc4c(c3)OCCO4)n2)cc1 [GW827106X]
- potency estimated from few doses [13]: 834 nM
- potency estimated from few doses [14]: 1730 nM
- potency estimated from few doses [15]: 1220 nM

SMILES: COc1ccc(COc2ccc(Cc3cnc(N)nc3N)cc2OC)cc1 [GW632580X]
- potency estimated from few doses [16]: 1650 nM
